# Measured values from the supplement of paper PMC10849652.
# Targets with a hit are over-represented here; the source holds about 8,800 in all. About 0.5% of all pairs of compound and target were hits. Unmarked numbers belong to inactive results.
# Columns and labels:
# Test in all cases: log2 fold change, soluble protein after heating vs DMSO (PISA); higher = thermal stabilisation; K562 lysate, 10 uM; active = over 0.2 and 3.5 SD of the protein, either way, in both replicates (recomputed)
# lapatinib = compound: CS(=O)(=O)CCNCc1ccc(-c2ccc3ncnc(Nc4ccc(OCc5cccc(F)c5)c(Cl)c4)c3c2)o1 [lapatinib]
# In short: (§1)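 Thermal stability, expressed as log-two fold change relative to solvent controls, is given from duplicates. Crude K562 extract in PBS pH 7.4 with 1 mM MgCl2, at 1 mg/mL protein, was treated with 10 μM compound for 30 min and heated in aliquots for 3 min across 48°C-58°C. After pooling, adjustment to 0.5% NP-40 at 4°C and centrifugation at 21,000xg for 90 min, supernatant protein was measured by TMTpro 16plex LC-MS/MS with channel sums equalised.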
# pictilisib = compound: CS(=O)(=O)N1CCN(Cc2cc3nc(-c4cccc5[nH]ncc45)nc(N4CCOCC4)c3s2)CC1 [pictilisib]
# In short: as §1
# crizotinib = compound: C[C@@H](Oc1cc(-c2cnn(C3CCNCC3)c2)cnc1N)c1c(Cl)ccc(F)c1Cl [crizotinib]
# In short: as §1
# [1] = compound: C[C@H](C1=CC=C(C=C1)C(=O)NC2=C3C=CNC3=NC=C2)N
# In short: as §1
# duvelisib = compound: C[C@H](Nc1ncnc2nc[nH]c12)c1cc2cccc(Cl)c2c(=O)n1-c1ccccc1 [duvelisib]
# In short: as §1
# gandotinib = compound: Cc1cc(Nc2cc(CN3CCOCC3)c3nc(C)c(Cc4ccc(Cl)cc4F)n3n2)n[nH]1 [gandotinib]
# In short: as §1
# tozasertib = compound: Cc1cc(Nc2cc(N3CCN(C)CC3)nc(Sc3ccc(NC(=O)C4CC4)cc3)n2)n[nH]1 [tozasertib]
# In short: as §1
# doramapimod = compound: Cc1ccc(-n2nc(C(C)(C)C)cc2NC(=O)Nc2ccc(OCCN3CCOCC3)c3ccccc23)cc1 [doramapimod]
# In short: as §1
# bafetinib = compound: Cc1ccc(NC(=O)c2ccc(CN3CC[C@H](N(C)C)C3)c(C(F)(F)F)c2)cc1Nc1nccc(-c2cncnc2)n1 [bafetinib]
# In short: as §1
# [2] = compound: Cc1cccc(CC(=O)N2CCc3c2ccc(-c2cn(C)c4ncnc(N)c24)c3F)n1
# In short: as §1
# nilotinib = compound: Cc1cn(-c2cc(NC(=O)c3ccc(C)c(Nc4nccc(-c5cccnc5)n4)c3)cc(C(F)(F)F)c2)cn1 [nilotinib]
# In short: as §1
# [3] = compound: Cc1nc(Nc2n[nH]c3c2CN(C(=O)N[C@H](CN(C)C)c2ccccc2)C3(C)C)c2sccc2n1
# In short: as §1
# dasatinib = compound: Cc1nc(Nc2ncc(C(=O)Nc3c(C)cccc3Cl)s2)cc(N2CCN(CCO)CC2)n1 [dasatinib]
# In short: as §1
# [4] = compound: Cc1ncc(-c2ccnc(Nc3ccc(S(C)(=O)=O)cc3)n2)n1C(C)C
# In short: as §1
# [5] = compound: Cn1cc(-c2ccc3c(c2)CCN3C(=O)Cc2cccc(C(F)(F)F)c2)c2c(N)ncnc21
# In short: as §1
# quisinostat = compound: Cn1cc(CNCC2CCN(c3ncc(C(=O)NO)cn3)CC2)c2ccccc21 [quisinostat]
# In short: as §1
# tipifarnib = compound: Cn1cncc1[C@@](N)(c1ccc(Cl)cc1)c1ccc2c(c1)c(-c1cccc(Cl)c1)cc(=O)n2C [tipifarnib]
# In short: as §1
# [6] = compound: NC(=O)Nc1cc(-c2cccc(F)c2)sc1C(=O)N[C@H]1CCCNC1
# In short: as §1
# [7] = compound: NC(=O)c1cnc(N[C@@H]2CCCC[C@@H]2N)nc1Nc1cccc(-n2nccn2)c1
# In short: as §1
# [8] = compound: NC1(c2ccc(-c3nc4ccn5c(=O)[nH]nc5c4cc3-c3ccccc3)cc2)CCC1
# In short: as §1
# UniProt P62306, sequence (P62306 whole entry, looked up): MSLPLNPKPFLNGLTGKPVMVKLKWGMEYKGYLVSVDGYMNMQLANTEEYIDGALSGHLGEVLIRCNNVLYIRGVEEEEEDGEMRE
# UniProt Q8NEM2, sequence (Q8NEM2 whole entry, looked up): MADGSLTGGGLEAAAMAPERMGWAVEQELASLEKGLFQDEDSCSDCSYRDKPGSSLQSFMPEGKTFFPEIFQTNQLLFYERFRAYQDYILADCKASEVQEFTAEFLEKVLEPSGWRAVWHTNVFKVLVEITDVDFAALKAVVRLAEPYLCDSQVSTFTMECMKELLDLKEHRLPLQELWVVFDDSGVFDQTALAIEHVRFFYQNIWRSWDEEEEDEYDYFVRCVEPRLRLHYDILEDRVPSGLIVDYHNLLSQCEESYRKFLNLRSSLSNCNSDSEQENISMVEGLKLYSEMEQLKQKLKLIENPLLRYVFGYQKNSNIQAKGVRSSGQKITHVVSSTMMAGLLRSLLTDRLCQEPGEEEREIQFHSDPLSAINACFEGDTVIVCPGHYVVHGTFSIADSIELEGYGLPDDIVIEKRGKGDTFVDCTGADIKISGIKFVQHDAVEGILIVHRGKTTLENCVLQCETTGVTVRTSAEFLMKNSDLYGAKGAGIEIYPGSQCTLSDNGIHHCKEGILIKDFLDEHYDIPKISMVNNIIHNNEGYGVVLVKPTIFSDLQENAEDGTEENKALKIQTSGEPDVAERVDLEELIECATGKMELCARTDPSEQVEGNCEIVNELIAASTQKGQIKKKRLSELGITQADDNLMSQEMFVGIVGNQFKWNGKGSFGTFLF
# UniProt Q9NZ72, sequence (Q9NZ72 whole entry, looked up): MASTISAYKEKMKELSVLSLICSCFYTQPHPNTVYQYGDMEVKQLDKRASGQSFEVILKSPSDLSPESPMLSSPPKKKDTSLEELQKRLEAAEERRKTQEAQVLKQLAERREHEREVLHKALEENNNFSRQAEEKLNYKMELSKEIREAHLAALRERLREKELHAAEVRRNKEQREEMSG
# UniProt Q96BI1, sequence (Q96BI1 whole entry, looked up): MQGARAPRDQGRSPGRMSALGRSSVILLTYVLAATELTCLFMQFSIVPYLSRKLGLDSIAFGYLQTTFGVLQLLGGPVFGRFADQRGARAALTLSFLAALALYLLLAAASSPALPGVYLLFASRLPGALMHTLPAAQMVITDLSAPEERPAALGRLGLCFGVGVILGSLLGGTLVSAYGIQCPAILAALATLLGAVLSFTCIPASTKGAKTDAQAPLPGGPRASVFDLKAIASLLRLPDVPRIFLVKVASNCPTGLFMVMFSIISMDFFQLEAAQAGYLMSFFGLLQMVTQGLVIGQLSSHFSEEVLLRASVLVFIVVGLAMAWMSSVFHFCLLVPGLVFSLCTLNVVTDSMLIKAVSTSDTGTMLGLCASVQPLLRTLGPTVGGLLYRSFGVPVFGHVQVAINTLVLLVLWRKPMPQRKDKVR
# UniProt Q8N196, sequence (Q8N196 whole entry, looked up): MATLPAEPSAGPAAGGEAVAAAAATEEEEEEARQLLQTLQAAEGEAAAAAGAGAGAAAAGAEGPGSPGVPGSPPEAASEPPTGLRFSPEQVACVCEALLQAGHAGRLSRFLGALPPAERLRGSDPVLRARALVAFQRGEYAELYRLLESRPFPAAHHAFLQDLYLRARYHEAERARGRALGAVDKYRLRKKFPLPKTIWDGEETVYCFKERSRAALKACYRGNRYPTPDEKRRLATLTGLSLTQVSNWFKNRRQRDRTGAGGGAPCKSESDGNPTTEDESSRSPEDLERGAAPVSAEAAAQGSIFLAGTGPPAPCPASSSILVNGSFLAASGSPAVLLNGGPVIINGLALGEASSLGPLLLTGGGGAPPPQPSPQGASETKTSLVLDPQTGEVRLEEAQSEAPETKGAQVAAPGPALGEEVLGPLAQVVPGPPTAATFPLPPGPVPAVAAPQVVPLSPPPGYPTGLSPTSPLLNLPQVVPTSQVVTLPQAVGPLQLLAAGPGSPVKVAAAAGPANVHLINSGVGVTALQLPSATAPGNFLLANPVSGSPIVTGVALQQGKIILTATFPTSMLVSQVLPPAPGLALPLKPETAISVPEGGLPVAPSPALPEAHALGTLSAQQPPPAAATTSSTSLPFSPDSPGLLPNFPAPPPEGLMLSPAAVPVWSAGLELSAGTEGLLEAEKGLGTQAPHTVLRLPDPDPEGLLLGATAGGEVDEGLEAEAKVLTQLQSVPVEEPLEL
# UniProt Q15506, sequence (Q15506 whole entry, looked up): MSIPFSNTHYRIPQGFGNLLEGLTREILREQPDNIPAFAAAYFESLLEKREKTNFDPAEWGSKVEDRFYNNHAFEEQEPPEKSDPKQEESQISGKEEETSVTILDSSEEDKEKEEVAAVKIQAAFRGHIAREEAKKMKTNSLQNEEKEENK
# UniProt Q96H78, sequence (Q96H78 whole entry, looked up): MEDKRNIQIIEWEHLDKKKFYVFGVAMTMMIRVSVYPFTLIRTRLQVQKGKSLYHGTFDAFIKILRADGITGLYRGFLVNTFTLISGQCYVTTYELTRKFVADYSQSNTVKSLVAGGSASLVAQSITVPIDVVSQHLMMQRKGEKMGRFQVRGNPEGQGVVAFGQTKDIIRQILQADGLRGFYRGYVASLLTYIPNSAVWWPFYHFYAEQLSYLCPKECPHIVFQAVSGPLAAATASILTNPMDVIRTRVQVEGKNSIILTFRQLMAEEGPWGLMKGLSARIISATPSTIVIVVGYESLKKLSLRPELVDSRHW
# UniProt Q9Y6J9, sequence (Q9Y6J9 whole entry, looked up): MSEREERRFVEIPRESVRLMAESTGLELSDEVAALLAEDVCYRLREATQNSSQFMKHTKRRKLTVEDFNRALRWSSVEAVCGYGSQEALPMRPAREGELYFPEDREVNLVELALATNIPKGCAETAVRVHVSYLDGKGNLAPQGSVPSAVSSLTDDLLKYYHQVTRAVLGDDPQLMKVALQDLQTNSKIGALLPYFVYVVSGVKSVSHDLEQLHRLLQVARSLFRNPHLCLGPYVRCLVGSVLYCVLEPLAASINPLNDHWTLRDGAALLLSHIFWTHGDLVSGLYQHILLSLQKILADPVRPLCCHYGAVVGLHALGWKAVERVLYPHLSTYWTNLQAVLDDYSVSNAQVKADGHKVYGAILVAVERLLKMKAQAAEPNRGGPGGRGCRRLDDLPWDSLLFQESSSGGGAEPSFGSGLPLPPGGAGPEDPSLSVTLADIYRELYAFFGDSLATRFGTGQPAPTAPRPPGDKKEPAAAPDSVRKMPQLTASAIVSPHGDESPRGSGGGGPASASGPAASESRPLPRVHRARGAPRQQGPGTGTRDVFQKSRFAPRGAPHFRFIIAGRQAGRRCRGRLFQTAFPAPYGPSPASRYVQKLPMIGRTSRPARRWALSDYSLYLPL
# UniProt O95149, sequence (O95149 whole entry, looked up): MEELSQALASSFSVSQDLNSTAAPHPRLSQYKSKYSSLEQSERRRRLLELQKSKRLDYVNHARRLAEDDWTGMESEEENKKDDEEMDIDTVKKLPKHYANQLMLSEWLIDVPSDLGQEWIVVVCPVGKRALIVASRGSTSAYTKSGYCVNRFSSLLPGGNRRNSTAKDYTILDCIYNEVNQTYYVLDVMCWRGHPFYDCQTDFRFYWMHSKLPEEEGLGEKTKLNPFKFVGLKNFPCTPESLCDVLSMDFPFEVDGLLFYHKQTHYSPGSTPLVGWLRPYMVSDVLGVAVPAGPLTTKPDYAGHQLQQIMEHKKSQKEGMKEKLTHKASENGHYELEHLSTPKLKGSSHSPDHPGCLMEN
# UniProt P08047, sequence (P08047 whole entry, looked up): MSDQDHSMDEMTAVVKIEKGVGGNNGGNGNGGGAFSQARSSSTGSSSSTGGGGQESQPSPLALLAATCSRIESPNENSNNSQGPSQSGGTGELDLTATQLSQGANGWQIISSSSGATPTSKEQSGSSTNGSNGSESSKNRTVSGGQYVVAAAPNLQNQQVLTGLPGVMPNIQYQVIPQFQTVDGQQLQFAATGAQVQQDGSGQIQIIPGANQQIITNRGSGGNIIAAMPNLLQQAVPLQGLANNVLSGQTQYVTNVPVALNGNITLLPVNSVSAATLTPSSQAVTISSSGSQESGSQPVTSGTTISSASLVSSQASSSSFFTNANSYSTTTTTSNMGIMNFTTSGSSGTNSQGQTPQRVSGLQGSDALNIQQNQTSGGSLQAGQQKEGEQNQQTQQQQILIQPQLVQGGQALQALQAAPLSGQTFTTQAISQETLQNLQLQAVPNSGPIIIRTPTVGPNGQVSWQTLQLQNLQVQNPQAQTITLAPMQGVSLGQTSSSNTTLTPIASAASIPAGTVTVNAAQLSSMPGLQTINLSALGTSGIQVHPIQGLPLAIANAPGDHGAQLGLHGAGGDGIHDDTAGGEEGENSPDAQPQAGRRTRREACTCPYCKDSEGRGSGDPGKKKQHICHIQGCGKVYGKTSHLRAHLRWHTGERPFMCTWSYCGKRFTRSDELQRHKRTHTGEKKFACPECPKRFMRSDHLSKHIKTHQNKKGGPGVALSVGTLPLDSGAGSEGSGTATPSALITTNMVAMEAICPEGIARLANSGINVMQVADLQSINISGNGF
# UniProt P41440, sequence (P41440 whole entry, looked up): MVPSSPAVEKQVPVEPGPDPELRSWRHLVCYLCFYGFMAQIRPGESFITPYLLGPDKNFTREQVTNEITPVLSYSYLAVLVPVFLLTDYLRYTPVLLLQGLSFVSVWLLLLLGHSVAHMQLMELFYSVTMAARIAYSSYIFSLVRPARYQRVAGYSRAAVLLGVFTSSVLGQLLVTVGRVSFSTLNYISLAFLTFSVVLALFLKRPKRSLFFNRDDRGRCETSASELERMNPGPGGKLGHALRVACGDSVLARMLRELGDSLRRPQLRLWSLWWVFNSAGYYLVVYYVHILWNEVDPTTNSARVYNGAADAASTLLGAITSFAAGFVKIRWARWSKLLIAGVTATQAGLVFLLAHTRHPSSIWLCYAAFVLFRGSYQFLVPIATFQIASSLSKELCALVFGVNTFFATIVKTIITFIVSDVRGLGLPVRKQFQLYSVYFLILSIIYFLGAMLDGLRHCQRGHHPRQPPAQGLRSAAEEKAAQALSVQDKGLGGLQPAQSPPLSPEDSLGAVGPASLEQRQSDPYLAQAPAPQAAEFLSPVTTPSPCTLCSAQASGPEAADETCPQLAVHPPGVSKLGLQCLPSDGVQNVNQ
Target,log2 fold change (lapatinib),log2 fold change (pictilisib),log2 fold change (crizotinib),log2 fold change [1],log2 fold change (duvelisib),log2 fold change (gandotinib),log2 fold change (tozasertib),log2 fold change (doramapimod),log2 fold change (bafetinib),log2 fold change [2],log2 fold change (nilotinib),log2 fold change [3],log2 fold change (dasatinib),log2 fold change [4],log2 fold change [5],log2 fold change (quisinostat),log2 fold change (tipifarnib),log2 fold change [6],log2 fold change [7],log2 fold change [8]
SNRPF (UniProt P62306),0.021,-0.029,-0.077,-0.237,0.076,0.21,-0.016,0.026,0.05,0.218,-0.044,0.063,0.005,0.013,-0.156,-0.276,-0.037,0,-0.044,0.013
STK38 (UniProt Q15208),-0.024,0.061,0.001,0.017,0.017,0.159,0.029,-0.001,-0.104,-0.071,-0.009,0.858 (active),-0.003,0.078,0.064,-0.14,-0.029,0.563 (active),0.054,0.036
SLC19A1 (UniProt P41440),-0.055,0.005,-0.002,-0.203 (active),-0.037,0.148,-0.021,0.004,-0.053,0.07,-0.026,0.014,0.019,-0.032,-0.017,-0.077,-0.01,-0.015,-0.027,-0.004
STK3 isoform 2 (UniProt Q13188),-0.045,0.02,0.299,-0.029,-0.058,0.468 (active),0.224,-0.035,0.001,0.122,0.015,0.274,0.132,0.179,0.276,-0.077,-0.014,,0.108,-0.01
SMYD3 (UniProt Q9H7B4),0.017,-0.018,-0.146,,0.062,,0.023,0.053,-0.062,,0.004,0.022,-0.101,0.01,-0.029,-0.056,0.031,0.038,0.036,-0.051
SLC25A44 (UniProt Q96H78),-0.031,-0.014,-0.034,-0.069,0.233,0.047,-0.008,-0.01,-0.037,0.166,,,-0.539 (active),,-0.162,-0.025,,0.044,0.005,0.363
STMN3 (UniProt Q9NZ72),-0.017,-0.08,0.009,,-0.023,,-0.023,-0.003,0.041,,-0.068,0.218,0.035,-0.041,-0.032,0.006,0.176,-0.022,-0.006,0.052
SNUPN (UniProt O95149),0.026,-0.083,-0.03,-0.009,,-0.036,0.023,-0.002,-0.061,0.006,-0.007,-0.013,,0.005,,0.128,-0.015,0.042,-0.115,-0.482 (active)
SIX5 (UniProt Q8N196),-0.105,0.015,-0.075,0.22,0.039,-0.48 (active),,0.143,-0.009,-0.306,0.06,-0.05,0.02,0.074,-0.064,-0.141,0.02,0.08,0.092,-0.025
SLC12A6 (UniProt Q9UHW9),0.037,-0.046,-0.025,0.008,0.015,-0.028,-0.002,0.027,-0.011,0.034,-0.004,0,0.024,-0.066,-0.003,-0.013,0.012,-0.001,-0.022,0.026
SRSF7 (UniProt Q16629),-0.061,0.075,0.084,-0.218 (active),0.058,0,0.036,-0.01,0.05,0.194,-0.006,-0.053,0.011,-0.056,-0.006,0.047,0.016,-0.088,0.019,0.034
SMIM1 (UniProt B2RUZ4),0.098,-0.028,-0.106,0.121,,0.106,-0.019,0.034,-0.021,0.011,0.056,0.05,,0.195,,0.168,0.039,-0.055,-0.188,-0.418 (active)
SLC22A18 (UniProt Q96BI1),0.072,0.026,-0.064,-0.094,,0.147,-0.004,0.032,-0.001,0.033,,,,,,-0.027,,-0.032,0.029,0.007
SUZ12 (UniProt Q15022),0.015,0.043,-0.021,0.048,-0.016,0.027,0.006,0,-0.113,0.009,0.03,-0.025,0.037,-0.013,-0.008,-0.005,0.016,-0.007,-0.013,-0.026
SHCBP1 (UniProt Q8NEM2),0.061,0.046,-0.029,-0.043,0.028,-0.031,0.059,0.028,-0.073,0.078,-0.051,-0.024,-0.071,-0.043,0.026,-0.019,-0.035,-0.009,-0.019,-0.016
SP1 (UniProt P08047),0.077,0.009,0.022,-0.024,-0.063,0.056,-0.049,0.095,-0.027,0.031,-0.035,-0.02,-0.028,0.117,-0.019,0.055,-0.031,-0.02,0.008,0.005
STK4 (UniProt Q13043),-0.029,-0.025,0.382,-0.104,0.004,0.504 (active),0.27,-0.027,-0.053,0.062,-0.077,0.343,0.214,0.177,0.282,-0.105,-0.047,0.585 (active),0.134,-0.016
SSU72 (UniProt Q9NP77),-0.02,0.008,-0.042,-0.288 (active),-0.004,0.134,-0.074,0.057,-0.052,0.166,0.031,-0.007,-0.008,-0.028,0.037,-0.002,0.02,-0.021,-0.013,0.041
SPPL2A (UniProt Q8TCT8),-0.002,-0.059,-0.127,-0.302,,-0.093,0.082,-0.032,-0.127,0.1,,,,,,-0.21,,0.046,0,-0.072
STK39 (UniProt Q9UEW8),0.011,-0.038,-0.063,-0.012,0.087,-0.044,0.021,0.032,-0.03,0.057,-0.104,0.071,-0.045,-0.024,0.046,-0.084,-0.053,0.053,0.058,-0.082
SRM (UniProt P19623),-0.015,-0.013,-0.048,-0.032,0.716 (active),-0.036,0.01,-0.017,-0.009,-0.033,0.026,-0.009,-0.008,0.009,0.012,0.009,0.014,0.041,0.017,0.045
STN1 (UniProt Q9H668),0.128,-0.201,-0.068,-0.235,,-0.212,-0.059,-0.101,-0.176,-0.028,-0.149,-0.071,,0.034,,-0.104,0.005,0.156,0.032,0.02
TAF6L (UniProt Q9Y6J9),-0.044,-0.091,0.035,0.037,0.024,-0.042,0.017,-0.019,-0.009,0.028,-0.023,0.012,-0.118,0.021,0.056,0.018,-0.032,0.094,0.028,0.034
SPA17 (UniProt Q15506),0.058,-0.012,0.019,-0.498 (active),0.009,0.303,-0.022,0.054,-0.076,0.25,,,-0.065,,-0.041,0.003,,-0.015,0.042,
